Source: PubChem BioAssay AID602441 (National Center for Advancing Translational Sciences (NCATS), 2012)
Screen size: about 1,300 compounds; fewer than 10 were called active. Inconclusive results (about 9%) are left out. Calls follow the shape of the dose curve; as a rule, active = well fitted curve in the direction sought with a large enough effect; inconclusive = small, poorly fitted or top-dose-only effect, or another doubt; inactive = no such curve, though single readings can be large or run the other way. Only a sample is shown.

Experiment: qHTS for antagonists of the Thyroid Stimulation Hormone Receptor: Hit Validation in Parental Cell Line; also: 0% is about no effect
Details: parental HEK293 cells lacking TSHR, counter-screen; series mostly up to 56.9 µM; activity change, negative = inhibition: at the top concentration
Source text: The thyroid-stimulating hormone receptor (TSHR) is a member of the 7 trans-membrane-spanning receptor (7TMR) family of cell surface receptors. TSHR-mediated hyperthyroidism is important in thyroid pathology. The development of small molecule antagonists of TSHR may lead to therapeutic approaches for TSHR-mediated hyperthyroidism caused by constitutively activating mutations or stimulating auto-antibodies associated with Graves' disease. Graves' disease is the leading cause of hyperthyroidism and is caused by autoantibodies that stimulate TSHR (TsAbs) causing thyroid growth and unregulated overproduction of thyroid hormones and existing treatments have liabilities (agranulocytosis). In addition, TSHRs are known to be expressed in multiple extrathyroidal tissues including bone, brain, kidney, testis, fat and cells of the immune system but the role of the TSHR in these tissues is not clear. Therefore, TSHR antagonists/inverse agonists could be used as probes of extrathyroidal TSHR function. Finally, TSHR inverse agonists, which are a subclass of antagonists that inhibit agonist-independent (or basal or constitutive) TSHR signaling, could be used to inhibit TSH-independent signaling in patients with recurrent or metastatic thyroid cancer who are receiving thyroid hormone to suppress TSH.
In collaboration between scientist from the NCGC and the NIDDK, a miniaturized HTRF high-throughput screen was developed. It's a cell based assay, where an anti cAMP antibody contains a fluorescent cryptate tag (excitation 337 nm; emission 620 nm) and the acceptor is cAMP-d2 (excitation 620 nm; emission 665 nm). When antibody and cAMP-d2 interact and are excited by a 337 nm light, a FRET occurs resulting in emission at 665 nm. The assay is competition between cAMP-d2 and cAMP (from the cell lysate). The homogeneous protocol allows for one step dispense after stimulation that is automation friendly. This is a hit validation assay in a counterscreen using parental HEK 293 cells lines.
NIH Chemical Genomics Center [NCGC]
NIH Molecular Libraries Probe Centers Network [MLPCN]
Assay Provider: Marvin Gershengorn, NIDDK
An anti cAMP antibody contains a fluorescent cryptate tag (excitation 337 nm; emission 620 nm) and the acceptor is cAMP-d2 (excitation 620 nm; emission 665 nm). When antibody and cAMP-d2 interact and are excited by a 337 nm light, a FRET occurs resulting in emission at 665 nm. The assay is competition between cAMP-d2 and cAMP (from the cell lysate). The homogeneous protocol allows for one step dispense after stimulation that is automation friendly. This assay uses parental HEK-EM 293 cells

SMILES | activity change, negative = inhibition
O=C(Cn1nc(Cc2cccnc2)c2ccccc2c1=O)NCC1COc2ccccc2O1 (stereo not given) | 5.27% (inactive)
CC1CC(C)CN(C(=O)c2ccc3c(=O)n(Cc4ccc5c(c4)OCO5)c(=S)[nH]c3c2)C1 (stereo not given) | -0.844% (inactive)
COC(=O)c1ccc(COc2cc(O)c3c(c2)OC(C)(C)CC3=O)cc1 | -0.0715% (inactive)
O=C(Nc1nc(-c2cccs2)cs1)c1ccc(S(=O)(=O)N2CCCCC2)cc1 | -9.31% (inactive)
CC(=O)c1c(C)[nH]c(C(=O)COc2cc(C)ccc2C(C)C)c1C | 0.826% (inactive)
O=C(Nc1ccc(N=Nc2ccccc2)cc1)c1ccccc1Cl | -5.44% (inactive)
O=C(Nc1nnc(C(F)(F)F)s1)c1ccc(Br)s1 | 4.59% (inactive)
O=c1cc(-c2ccccc2)nc2c(-c3ccccc3)c(C(F)(F)F)[nH]n12 | -4.22% (inactive)
Cc1[nH]c2ccccc2c1/C=C/c1cc[n+](C)cc1 | -22.4% (inactive)
CC(CNC(=O)c1cc(COc2ccc3ncccc3c2)on1)c1ccccc1 (stereo not given) | -3.81% (inactive)
C=CCC1(CC=C)CCCN1C(=O)c1cc(COc2ccc(C)nc2)on1 | 0.634% (inactive)
CC1=C(OC(=O)c2ccccc2)C(C)(C)C(c2ccccc2)OC1=O (stereo not given) | 3.91% (inactive)
N#CC(C#N)=NNc1ccc(S(=O)(=O)N2CCCCC2)cc1 | -1.81% (inactive)
Cc1ccc(C2=NS(=O)(=O)N(C)C(C(=O)NCc3ccc(F)cc3)=C2)cc1 | 2.08% (inactive)
Cc1sc2nc(-c3ccccn3)[nH]c(=O)c2c1-c1ccccc1 | -1.49% (inactive)
Cc1csc2ncnc(N3CCN(S(=O)(=O)c4cccc(C(F)(F)F)c4)CC3)c12 | -0.152% (inactive)
O=C(Nc1ccc2oc(-c3ccccc3F)nc2c1)c1ccc2c(c1)OCCO2 | -11% (inactive)
COc1ccc(CCNc2ncnc3sc(C)cc23)cc1OC | -0.71% (inactive)
O=C(Nc1nc(-c2ccc(S(=O)(=O)N3CCCCCC3)cc2)cs1)c1ccccc1 | -3.18% (inactive)
Cc1ccc(-c2csc(N(CCO)CCCn3c(C(F)(F)F)nc4ccccc43)n2)cc1 | -1.09% (inactive)
CC1CCCCN1C(=O)CSCC(=O)Nc1nc(-c2cccs2)cs1 (stereo not given) | -1.89% (inactive)
COc1ccc(NC(=O)c2ccc(-c3ccccc3)cc2)cc1NS(=O)(=O)c1ccc(F)cc1 | -5.28% (inactive)
Nc1ncc(Br)cc1S(=O)(=O)Nc1cc(C(F)(F)F)cc(C(F)(F)F)c1 | -4.31% (inactive)
O=C(Nc1ccc(Br)cc1)c1cccc(S(=O)(=O)Nc2cnc3ccccc3c2)c1 | -3.55% (inactive)
Cc1cc(NC(=O)c2cc(-c3ccco3)on2)nn1Cc1ccc(Cl)cc1 | -4.6% (inactive)

SMILES | activity change, negative = inhibition
O=C(NCC1CCCN(C(=O)c2cccc(C(F)(F)F)c2)C1)c1ccc(F)cc1 (stereo not given) | 5.15% (inactive)
CCSC1=NSC2=NC(=O)/C(=C\c3coc4ccccc4c3=O)C(=N)N12 | -4.42% (inactive)
O=C(Nc1nnc(S(=O)(=O)N2CCCCC2)s1)c1cccc(Br)c1 | 1.82% (inactive)
COCC1CCCCN1C(=O)C1CCN(c2nc(-c3ccccc3)nc3c2CCC3)CC1 (stereo not given) | -0.886% (inactive)
O=C(Nc1ccncc1)c1cccc(S(=O)(=O)N2CCc3ccccc32)c1 | -2.96% (inactive)
O=S(=O)(/N=C(/Nc1cccc2ccccc12)c1ccccc1)c1cccs1 | 0.846% (inactive)
CC(C)C(c1nnnn1Cc1ccco1)N1CCN(c2nc3ccccc3s2)CC1 (stereo not given) | -0.88% (inactive)
C=CC[C@H](CC(=O)N(CCO)Cc1ccccc1)C(=O)N[C@H](COC(=O)[C@@H](CC=C)Cc1ccc(F)cc1)C(C)(C)C | 0.0369% (inactive)
O=C(CC1S/C(=N/N=C2CCCCCC2)NC1=O)Nc1ccc(Br)cc1F (stereo not given) | 0.642% (inactive)
O=C(CN1C(=O)c2ccccc2S1(=O)=O)NCCSCc1cccc(Cl)c1 | -1.03% (inactive)
Cc1ccc(OC(F)F)c(NC(=O)Nc2cccc(C(F)(F)F)c2)c1 | -4.88% (inactive)
NS(=O)(=O)c1ccc(NCc2ccccc2OCc2ccccc2F)cc1 | 1.37% (inactive)
O=C(CNc1ccc(C(F)(F)F)cc1)Nc1cccc(S(=O)(=O)N2CCCC2)c1 | 0.458% (inactive)
COc1cccc(CN(C)C(=O)c2ccc(Oc3ccccc3)cc2)c1OC | 2.59% (inactive)
O=C1NC(=S)N(C(=O)c2ccc(F)cc2)/C1=C/c1ccccc1 | -4.61% (inactive)
COC(=O)c1ccc(/C(O)=C(\C#N)c2nc3ccccc3s2)cc1 | -6.58% (inactive)
CSc1cccc(NC(=O)C2CCCN(S(=O)(=O)c3ccc(F)cc3)C2)c1 (stereo not given) | -2.87% (inactive)
CC(NC(=O)c1ccc([N+](=O)[O-])o1)C1CC2CCC1C2 (stereo not given) | 2.74% (inactive)
COc1cc(/C=N/Nc2ccc(C(=O)O)cc2)ccc1O | -5.88% (inactive)
O=c1cc(C(F)(F)F)[nH]c2ccc(OC(F)(F)F)cc12 | 4.01% (inactive)
CC(C)(C)c1ccc(C(=O)CC(Sc2ccc(Cl)cc2)C(=O)O)cc1 (stereo not given) | -1.68% (inactive)
Cc1nc2ccc(Nc3nc4cc(S(=O)(=O)N5CCOCC5)ccc4o3)cc2s1 | -7.93% (inactive)
COc1cccc(-c2nc(CS(=O)(=O)CC(=O)NC3CCCCCC3)c(C)o2)c1 | -0.472% (inactive)
COc1ccc(S(=O)(=O)n2cnc3ccccc32)c(C)c1 | 0.374% (inactive)
Cc1nn(CCCC(=O)Nc2cc(Oc3ccccc3)cc([N+](=O)[O-])c2)c(C)c1[N+](=O)[O-] | -1.09% (inactive)

SMILES | activity change, negative = inhibition
COc1ccc(-c2sc3ccc(N4CCOCC4)cc3c2C#CCO)cc1 | -3.71% (inactive)
O=S(=O)(NCc1csc(-c2ccccc2)n1)c1ccc(Cl)s1 | 3.27% (inactive)
CCCC(=O)Nc1cccn(Cc2ccccc2Br)c1=O | -0.796% (inactive)
COc1ccc(NS(=O)(=O)c2ccc(N/N=C(\C)c3ccncc3)c([N+](=O)[O-])c2)cc1 | -6.85% (inactive)
O=[N+]([O-])c1cc(Br)c(O)c(/C=N/Nc2nnnn2-c2cccc3ccccc23)c1 | -0.201% (inactive)
O=C(/C=C/c1ccc(Cl)cc1Cl)NCCSCc1ccccc1 | -4.87% (inactive)
COc1cccc(COc2cc3ccccc3nc2C)c1 | 1.35% (inactive)
CCN(CC)S(=O)(=O)c1cccc(NC(=O)CNc2cccc(S(=O)(=O)N3CCOCC3)c2)c1 | 0.271% (inactive)
CCOc1ccc2nc(NC(=O)c3ccc(OCC4CCCO4)cc3)sc2c1 (stereo not given) | -9.31% (inactive)
O=C(COc1ccc(Cl)cc1Cl)Nc1ccc(C(=O)Nc2ccccc2C(=O)O)cc1 | -4.74% (inactive)
Cc1cc(NC(=O)CC(C)C)c(=O)n(Cc2cccc(F)c2)c1 | 4.18% (inactive)
COc1ccccc1C(=O)COC(=O)/C=C/c1ccccc1 | 3.14% (inactive)
COc1ccc(CN(C)C(=O)COC(=O)c2cnc(Cl)c(Cl)c2)cc1 | -0.479% (inactive)
Cc1nn(Cc2ccc(Cl)cc2)c(C)c1NC(=O)c1noc2c1CCc1ccccc1-2 | -0.224% (inactive)
C=CCN1C(=O)C(Cc2ccc(OC)cc2)S/C1=N/N=C/c1ccco1 (stereo not given) | 2.46% (inactive)
CCCCc1c(C)nc2nc(SCc3ccc(Cl)cc3)[nH]n2c1=O | -0.616% (inactive)
Cc1ccccc1-c1cc(C(=O)Nc2sc(C(=O)OC(C)C)c(C)c2C#N)c2ccccc2n1 | -8.24% (inactive)
O=C(O)c1nn(CC(=O)N2CCN(c3ncc(C(F)(F)F)cc3Cl)CC2)c(=O)c2ccccc12 | -0.862% (inactive)
CC(C)c1ccc(OCC(=O)Nc2cccc3c2CCCC3)cc1 | 4.59% (inactive)
CN(C)c1ccc(/C=C/c2cc[n+](C)cc2)cc1 | -7.72% (inactive)
Cc1ccccc1-n1sc2cc(F)ccc2c1=O | -7.14% (inactive)
COc1ccc2ccccc2c1/C=N/NC(=O)c1nnn(-c2nonc2N)c1C(C)C | -4.51% (inactive)
Cn1c2c(c(=O)n(C)c1=O)C(C(F)(F)F)(C(F)(F)F)N=C(c1ccc(Cl)cc1)N2 | 0.519% (inactive)
CCOC(=O)c1sc(NC(=O)c2cc(-c3ccccc3C)nc3ccccc23)c(C#N)c1C | -2.33% (inactive)
COc1ccccc1CNc1ncnc2sccc12 | 1.11% (inactive)

SMILES | activity change, negative = inhibition
CN(C)S(=O)(=O)Oc1cccc(C(=O)Nc2ccc(Cl)c(Cl)c2)c1 | -6.85% (inactive)
Cc1ccc(CSc2nnc(SCC(=O)N/N=C/c3c(C)nn(-c4ccccc4)c3C)s2)cc1 | 1.1% (inactive)
Cc1ccc([N+](=O)[O-])cc1S(=O)(=O)Nc1ccc(-c2ccc(N3CCCC3)nn2)cc1 | -5.81% (inactive)
COc1ccc(C)cc1-n1nnnc1SCc1cc(=O)n2cc(C)ccc2n1 | 0.702% (inactive)
O=C(CSc1nc(-c2ccc(Cl)cc2)cs1)Nc1cccc([N+](=O)[O-])c1 | -11.1% (inactive)
Cc1cc(C)n(C(=O)/C(C#N)=N/Nc2cc(Cl)cc(Cl)c2)n1 | 0.0538% (inactive)
CCc1noc(C)c1C(=O)Oc1ccc(N(C)S(=O)(=O)c2ccc(C)cc2)cc1 | 0.572% (inactive)
Cc1ccc(S(=O)(=O)/N=C2/NC(=O)/C(=C\c3cc(Br)cc(Br)c3O)S2)cc1 | 3.98% (inactive)
Cc1sc(N/N=C/c2cccnc2)nc1-c1ccccc1 | -1.97% (inactive)
COc1ccc(C2=NS(=O)(=O)N(C)C(C(=O)Nc3ccc4c(c3)OCO4)=C2)cc1OC | -4.61% (inactive)
CCc1nnc(NC(=O)c2ccc(Cl)c(S(=O)(=O)N3CCc4ccccc43)c2)s1 | -0.247% (inactive)
CCCC(=O)N(C1CC(C)C(C#N)(C#N)C1(C#N)C#N)N(C)C (stereo not given) | -9.26% (inactive)
COC(=O)c1sc(-c2ccc(Cl)cc2)cc1NC(=O)/C=C/C(=O)O | 6.29% (inactive)
O=c1c2ccccc2nnn1CSc1nnc(-c2cccs2)n1Cc1ccccc1 | -0.787% (inactive)
N#CC(C#N)=C1C=CC=CN1/C(=C\c1ccco1)C(=O)c1ccccc1 | -5.95% (inactive)
CC(C)Oc1ccc(C(=O)Nc2ccc(Cl)c(S(=O)(=O)Nc3ccc(Cl)cc3)c2)cc1 | 0.687% (inactive)
Cc1ccc(Oc2cc(NC(=O)CCCn3nc([N+](=O)[O-])cc3C)cc([N+](=O)[O-])c2)cc1 | -3.73% (inactive)
COc1ccc(N2CCN(C(=O)c3ccccc3N(C)S(=O)(=O)c3ccccc3)CC2)cc1 | -0.792% (inactive)
CC(C)(C)c1cc2nc3c(c(=O)n2[nH]1)CN(Cc1ccccc1)C3=O | -3.97% (inactive)
Cc1ccc(/C=C/C(=O)Nc2ccc(Oc3ccccc3)cc2)o1 | -2.86% (inactive)
O=c1[nH]c(-c2ccccc2F)nc2c1sc(=S)n2Cc1ccccc1 | -3.17% (inactive)
Cc1nn(-c2nc3ccccc3s2)c(N)c1-c1ccccc1 | -9.47% (inactive)
CCCC(=O)OCCNc1cc(Sc2nc3ccccc3[nH]2)c2nonc2c1[N+](=O)[O-] | -7.55% (inactive)
O=C(Cn1cnc2ccccc21)Nc1ccc2c(c1)OCCCO2 | 1.89% (inactive)
COCC(C)n1c(COc2ccccc2F)nnc1SCc1c(C)noc1C (stereo not given) | 2.74% (inactive)
